Assay results as given in PubChem BioAssay (Tox21).
Records with an inconclusive call do not appear. Calls of active or inactive are those of the source. The call rests on the fitted dose curve; in most records, active means well fitted curve in the direction sought with a large enough effect in the repeat runs; inconclusive means weak or mixed curves; inactive means no such curve, though single readings can be large; an effect the other way counts as inactive or inconclusive.

Experiments:
[1] = A CellTox Green Cytotoxicity Assay to monitor cytotoxicity in HEK293 cells - 40 hour (AID 1224871); further: nearly all actives have a fitted effect of over 45% in size
Procedure, shortened: (§1)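 Nonlytic real-time cytotoxicity: HEK293 + CellTox Green reagent plated, 5 h preincubation, pintool compound addition (23 nL in DMSO), 37 C for 40 h, fluorescence measured at successive time points.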

[2] = qHTS RealTime-Glo MT Cell Viability Assay in HEK293 cells - 16 hour (AID 1224872); further: nearly all actives have a fitted effect of over 50% in size; further: potency means the concentration at half of the fitted maximal effect
Procedure, shortened: (§2)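 Tox21 10K qHTS, HEK293, 600 cells/well, RealTime-Glo reagent co-dispensed with cells; 5 h preincubation, compound by pintool, 37 C, luminescence at 0–40 h.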

[3] = qHTS RealTime-Glo MT Cell Viability Assay in HepG2 cells - 8 hour (AID 1224873); further: nearly all actives have a fitted effect of over 55% in size
Procedure, shortened: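 Real-time viability: cells seeded at 600 per well together with NanoLuc and cell-permeant prosubstrate, compounds added after 5 h incubation. Luminescence tracked at 0, 8, 16, 24, 32 and 40 h of exposure.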

[4] = qHTS RealTime-Glo MT Cell Viability Assay in HEK293 cells - 40 hour (AID 1224874); details: RealTime-Glo luminescence; max response: hits give low values; further: nearly all actives have a fitted effect of over 50% in size; further: potency means the concentration at half of the fitted maximal effect
Procedure, shortened: (§3)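 Cells were seeded together with NanoLuc luciferase and a prosubstrate that viable cells reduce to a luciferase substrate. After a 5 h incubation at 37 C/5% CO2, compounds were added and luminescence was measured repeatedly during 40 h of treatment.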

[5] = A CellTox Green Cytotoxicity Assay to monitor cytotoxicity in HEK293 cells - 24 hour (AID 1224875); further: series mostly up to about 77 µM; nearly all actives have a fitted effect of over 45% in size
Procedure, shortened: as §1

[6] = A CellTox Green Cytotoxicity Assay to monitor cytotoxicity in HepG2 cells - 16 hour (AID 1224876); further: nearly all actives have a fitted effect of over 45% in size
Procedure, shortened: (§4)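 Read-out is fluorescence of a cyanine dye excluded from live cells that stains DNA of dead HepG2 cells, with signal proportional to cytotoxicity. Plates were read at 0, 8, 16, 24, 32 and 40 h after compound addition.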

[7] = qHTS RealTime-Glo MT Cell Viability Assay in HepG2 cells - 32 hour (AID 1224877); further: nearly all actives have a fitted effect of over 55% in size
Procedure, shortened: (§5)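 Cells + NanoLuc/prosubstrate dispensed (600 cells/well) → 5 h at 37 C/5% CO2 → compounds in DMSO transferred → 40 h incubation at 37 C, luminescence read at 0, 8, 16, 24, 32, 40 h.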

[8] = A CellTox Green Cytotoxicity Assay to monitor cytotoxicity in HepG2 cells - 24 hour (AID 1224878); further: nearly all actives have a fitted effect of over 45% in size
Procedure, shortened: as §4

[9] = A CellTox Green Cytotoxicity Assay to monitor cytotoxicity in HepG2 cells - 40 hour (AID 1224879); further: nearly all actives have a fitted effect of over 40% in size; further: potency means the concentration at half of the fitted maximal effect
Procedure, shortened: as §4

[10] = qHTS RealTime-Glo MT Cell Viability Assay in HEK293 cells - 0 hour (AID 1224880)
Procedure, shortened: as §3

[11] = A CellTox Green Cytotoxicity Assay to monitor cytotoxicity in HEK293 cells - 32 hour (AID 1224881); further: nearly all actives have a fitted effect of over 40% in size
Procedure, shortened: as §1

[12] = A CellTox Green Cytotoxicity Assay to monitor cytotoxicity in HepG2 cells - 0 hour (AID 1224882); further: nearly all actives have a fitted effect of over 35% in size
Procedure, shortened: as §4

[13] = A CellTox Green Cytotoxicity Assay to monitor cytotoxicity in HepG2 cells - 32 hour (AID 1224883); further: nearly all actives have a fitted effect of over 50% in size; further: potency means the concentration at half of the fitted maximal effect
Procedure, shortened: as §4

[14] = A CellTox Green Cytotoxicity Assay to monitor cytotoxicity in HEK293 cells - 8 hour (AID 1224884); further: nearly all actives have a fitted effect of over 35% in size
Procedure, shortened: as §1

[15] = qHTS RealTime-Glo MT Cell Viability Assay in HepG2 cells - 16 hour (AID 1224885); further: nearly all actives have a fitted effect of over 50% in size
Procedure, shortened: as §5

[16] = qHTS RealTime-Glo MT Cell Viability Assay in HEK293 cells - 24 hour (AID 1224886); further: nearly all actives have a fitted effect of over 50% in size; further: potency means the concentration at half of the fitted maximal effect
Procedure, shortened: as §2

[17] = qHTS RealTime-Glo MT Cell Viability Assay in HEK293 cells - 8 hour (AID 1224887); further: nearly all actives have a fitted effect of over 50% in size; further: potency means the concentration at half of the fitted maximal effect
Procedure, shortened: as §3

[18] = qHTS RealTime-Glo MT Cell Viability Assay in HepG2 cells - 0 hour (AID 1224889); further: nearly all actives have a fitted effect of over 50% in size
Procedure, shortened: as §5

[19] = A CellTox Green Cytotoxicity Assay to monitor cytotoxicity in HepG2 cells - 8 hour (AID 1224890); further: nearly all actives have a fitted effect of over 45% in size
Procedure, shortened: as §4

[20] = A CellTox Green Cytotoxicity Assay to monitor cytotoxicity in HEK293 cells - 16 hour (AID 1224888); further: nearly all actives have a fitted effect of over 35% in size
Procedure, shortened: as §1
On the % scale 0 is the no-effect control and ±100 the full control effect.

CCCCc1c(C)nc(NCC)nc1OS(=O)(=O)N(C)C
active: Potency [2] 12.3 µM | Potency [4] 13.8 µM | Potency [16] 12.3 µM | Potency [17] 9.77 µM
inactive: Potency [1] | Potency [3] | Potency [5] | Potency [6] | Potency [7] | Potency [8] | Potency [9] | Potency [10] | Potency [11] | Potency [12] | Potency [13] | Potency [14] | Potency [15] | Potency [18] | Potency [19]

COc1c(C(C)(C)C)cc([N+](=O)[O-])c(C)c1[N+](=O)[O-]
inactive: Potency [1] | Potency [2] | Potency [3] | max response [4] 1.56% | Potency [5] | Potency [6] | Potency [7] | Potency [8] | Potency [9] | Potency [10] | Potency [11] | Potency [12] | Potency [13] | Potency [14] | Potency [15] | Potency [16] | Potency [17] | Potency [18] | Potency [19]

C=COC(C)=O
inactive: Potency [1] | Potency [2] | Potency [3] | max response [4] 2.49% | Potency [5] | Potency [6] | Potency [7] | Potency [8] | Potency [9] | Potency [10] | Potency [11] | Potency [12] | Potency [13] | Potency [14] | Potency [15] | Potency [16] | Potency [17] | Potency [18] | Potency [19]

CCCCCCCCCCOC(=O)c1ccccc1C(=O)OCCCCCCCCCC
inactive: Potency [1] | Potency [2] | Potency [3] | max response [4] 0.334% | Potency [5] | Potency [6] | Potency [7] | Potency [8] | Potency [9] | Potency [11] | Potency [12] | Potency [13] | Potency [14] | Potency [15] | Potency [16] | Potency [17] | Potency [20] | Potency [18] | Potency [19]

CCC(Br)(CC)C(=O)NC(N)=O
inactive: Potency [1] | Potency [2] | Potency [3] | max response [4] 5.12% | Potency [5] | Potency [6] | Potency [7] | Potency [8] | Potency [9] | Potency [10] | Potency [11] | Potency [12] | Potency [13] | Potency [14] | Potency [15] | Potency [16] | Potency [17] | Potency [19]

CCOC(=O)C(Cl)C(C)=O (stereo not given)
inactive: Potency [1] | Potency [2] | Potency [3] | max response [4] -9.27% | Potency [5] | Potency [6] | Potency [7] | Potency [8] | Potency [10] | Potency [11] | Potency [12] | Potency [15] | Potency [16] | Potency [17] | Potency [18] | Potency [19]
active: Potency [9] 24.8 µM | Potency [13] 24.8 µM

COCC(C)N(C(=O)CCl)c1c(C)csc1C (stereo not given)
inactive: Potency [1] | Potency [2] | Potency [3] | max response [4] 17.2% | Potency [5] | Potency [6] | Potency [7] | Potency [8] | Potency [10] | Potency [11] | Potency [12] | Potency [14] | Potency [15] | Potency [16] | Potency [17] | Potency [20] | Potency [18] | Potency [19]

COC1=CC(=O)O[C@@H](CCc2ccccc2)C1
inactive: Potency [1] | Potency [2] | Potency [3] | max response [4] -25.1% | Potency [5] | Potency [6] | Potency [7] | Potency [8] | Potency [9] | Potency [11] | Potency [12] | Potency [13] | Potency [14] | Potency [15] | Potency [16] | Potency [17] | Potency [20] | Potency [18] | Potency [19]

C=CC(=O)OCC(C)O (stereo not given)
inactive: Potency [1] | Potency [2] | Potency [3] | max response [4] 21.2% | Potency [5] | Potency [6] | Potency [7] | Potency [8] | Potency [9] | Potency [11] | Potency [12] | Potency [13] | Potency [14] | Potency [15] | Potency [16] | Potency [17] | Potency [20] | Potency [19]

C=CC(=O)OC
inactive: Potency [1] | Potency [2] | Potency [3] | max response [4] 0.596% | Potency [5] | Potency [6] | Potency [7] | Potency [8] | Potency [9] | Potency [11] | Potency [12] | Potency [13] | Potency [14] | Potency [15] | Potency [16] | Potency [17] | Potency [20] | Potency [18] | Potency [19]

C[C@H]1CNCCc2ccc(Cl)cc21
inactive: Potency [1] | Potency [2] | Potency [3] | max response [4] -6.61% | Potency [5] | Potency [6] | Potency [7] | Potency [8] | Potency [9] | Potency [11] | Potency [12] | Potency [13] | Potency [14] | Potency [15] | Potency [16] | Potency [17] | Potency [20] | Potency [18] | Potency [19]

O=C(O)CC(Cl)C(=O)O (stereo not given)
inactive: Potency [1] | Potency [2] | Potency [3] | max response [4] 0.924% | Potency [5] | Potency [7] | Potency [11] | Potency [12] | Potency [14] | Potency [15] | Potency [16] | Potency [17] | Potency [20] | Potency [18] | Potency [19]

COc1nn(CSP(=S)(OC)OC)c(=O)s1
inactive: Potency [1] | Potency [2] | Potency [3] | max response [4] -3.23% | Potency [5] | Potency [6] | Potency [7] | Potency [10] | Potency [11] | Potency [12] | Potency [14] | Potency [15] | Potency [16] | Potency [17] | Potency [18] | Potency [19]

O=C(C(Cl)(Cl)Cl)C(Cl)(Cl)Cl
inactive: Potency [1] | Potency [2] | Potency [3] | max response [4] -7.45% | Potency [5] | Potency [6] | Potency [7] | Potency [8] | Potency [9] | Potency [11] | Potency [12] | Potency [13] | Potency [14] | Potency [15] | Potency [16] | Potency [17] | Potency [20] | Potency [18] | Potency [19]
